Measured values as given in PubChem BioAssay (EPA / NIEHS).
Active and inactive are the calls of the source. Rule for the calls: active = hit-call score of the fitted dose curve at least 0.9, where 1 is the maximum; inactive = score below 0.9.

Assay: ATG_M_32_CIS: Attagene CIS-FACTORIAL HepG2 Assay for M32 Transcription Factor (Internal Marker) (AID 2282949);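 note: background control marker of the multiplexed CIS panel rather than a real target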
Conditions: HepG2 Attagene cis-factorial M32 reporter, mRNA; actives raise or lower the signal
Method: ATG_CIS is a cell-based, multiplexed-readout assay that uses HepG2, a human liver cell line, with measurements taken at 24 hours after chemical dosing in a 24-well plate.ATG_M_32_CIS is one of 52 assay component(s) measured or calculated from the ATG_CIS assay. It is designed to make measurements of mRNA induction, a form of inducible reporter, as detected with fluorescence intensity signals by Reverse transcription polymerase chain reaction (RT-PCR) and Capillary electrophoresis technology.Data from the assay component ATG_M_32_CIS was analyzed into 1 assay endpoint. This assay endpoint, ATG_M_32_CIS, was analyzed with bidirectional fitting relative to DMSO as the negative control and baseline of activity. Using a type of inducible reporter, measures of mRNA for gain or loss-of-signal activity can be used to understand the background control at the transcription factor-level as they relate to the gene . Furthermore, this assay endpoint can be referred to as a secondary readout, because this assay has produced multiple assay endpoints where this one serves a background control function. To generalize the intended target to other relatable targets, this assay endpoint is annotated to the background measurement intended target family, where the subfamily is internal marker.
Human liver HepG2 cells are transiently transfected with multiple reporter transcription units (MRTUs) in 6-well plates using FuGene 6 reagent (Roche; 3 ml FuGene/1 mg DNA). The MRTU constructs are regulated by a cis-regulating element (promoter). […] A major difference between the CIS and TRANS system is that in CIS activities of endogenous TFs are measured, whereas the TRANS assay evaluates changes in activities of exogenous, chimeric NR-Gal4 proteins. […] At the end of 24 hour incubation, total RNA was isolated using TriZol reagent (Invitrogen). The isolated RNA is then reverse-transcribed using oligo(dT) primer and Mo-MLV reverse transcriptase (Invitrogen) with DNAse I (Ambion) treatment for 30 min. The one-tenth of the produced cDNA was amplified by PCR using Taq DNA polymerase (Invitrogen) and two reporter sequence-specific primers. The PCR products were fluorescently labeled by primer extension with 6-arboxyfluorescein (6-FAM) 5'-labeled reporter sequence-specific primer (2 min at 95 C, 20 s at 68 C and 10 min at 72 C) and these products were digested with 5U of HpaI (New England Biolabs) for 2h at 37 C. The fragments were purified using Qiaquick PCR columns (Qiagen), analyzed on an ABI 3130xL genetic analyzer (Applied Biosystems) with peak positions identified by using a set of X-rhodamine (ROX)-labeled MapMarker1000 molecular weight standards (BioVentures). The raw capillary electrophoresis data was processed using Attagraph software (Attagene).

Compound	outcome
Cn1c(=O)cc(Oc2ccc(F)cc2F)c2cnc(NCC(C)(C)O)nc21	inactive
O=C(O)CC(O)C(=O)O (stereo not given)	inactive
Cn1cnc([N+](=O)[O-])c1Sc1ncnc2nc[nH]c12	inactive
CC(=O)OC[C@H]1O[C@@](COC(C)=O)(O[C@H]2O[C@H](COC(C)=O)[C@@H](OC(C)=O)[C@H](OC(C)=O)[C@H]2OC(C)=O)[C@@H](OC(C)=O)[C@@H]1OC(C)=O	inactive
Nc1nc2ncc(CNc3ccc(C(=O)N[C@@H](CCC(=O)O)C(=O)O)cc3)nc2c(=O)[nH]1	inactive
Nc1cccc(N)c1	inactive
O=C1OC(=O)C2C3C=CC(C3)C12 (stereo not given)	inactive
CCOC(=O)COc1ccc2c(c1)CC(NCC(O)c1cccc(Cl)c1)CC2 (stereo not given)	inactive
COc1ccc(/C=C/S(=O)(=O)NC(=O)c2ccc(C)cc2Cl)cc1	inactive
CC[C@H](C)C(=O)O[C@H]1C[C@@H](C)C=C2C=C[C@H](C)[C@H](CC[C@@H]3C[C@@H](O)CC(=O)O3)[C@H]21	inactive
CN(C)c1ccc(N=NS(=O)(=O)O)cc1	inactive
CC(O)CN(CCN(CC(C)O)CC(C)O)CC(C)O (stereo not given)	inactive
COC(=O)c1ccccc1O	inactive
COc1cccc(-c2ccc(/C=C\CN3CCCCCC3)cc2Cl)c1	inactive
O=P(OC(CCl)CCl)(OC(CCl)CCl)OC(CCl)CCl	inactive
Cc1c(-c2cccnc2)c2ccccc2n1CCCCC(=O)O	inactive
C[C@](N)(Cc1ccc(O)c(O)c1)C(=O)O	inactive
CC(C)CCO	inactive
CC1=CC(=O)CC(C)(C)C1	inactive
COc1ccc(-n2nc(C(F)F)cc2-c2ccc(S(C)=O)cc2)cc1 (stereo not given)	inactive

Compound	outcome
CCCCCCCCCCCCc1ccccc1	inactive
O=C1CCC(N2C(=O)c3ccccc3C2=O)C(=O)N1 (stereo not given)	inactive
COC(=O)c1c(Cl)c(Cl)c(C(=O)OC)c(Cl)c1Cl	inactive
CCOC(=O)CC(CC(=O)OCC)(OC(C)=O)C(=O)OCC	inactive
Oc1ccc2c(c1)-c1ccccc1C2	inactive
Cc1ccc(C)c(O)c1	inactive
CCCCCCCCO	inactive
CCc1cc(SCc2sc(-c3ccc(C(F)(F)F)cc3)nc2CN2CCN(c3ccc(OC)cc3)CC2)ccc1OCC(=O)O	inactive
CCCCC(CC)COC(=O)CCCCCCCCC(=O)OCC(CC)CCCC (stereo not given)	inactive
CC(C)=CCCC(C)CCO (stereo not given)	inactive
Cc1ccc(O)cc1	inactive
On1ccccc1=S	inactive
COCCOc1cc2cc(C(=O)NC3CCN(C(C)C)CC3)n(CC(=O)Nc3ccc(Cl)cn3)c2cn1	inactive
CC(C)CC(C)(O)C#CC(C)(O)CC(C)C (stereo not given)	inactive
CNS(=O)(=O)c1cc(C(=O)N2CCC(CCN3C4CCC3CC(n3c(C)nc5ccccc53)C4)(c3cccc(F)c3)CC2)c(Cl)cc1F (stereo not given)	inactive
NC(=O)NO	inactive
O=C(O)c1cccc(N(Cc2cccnc2)c2ccc(OC(F)F)c(OC(F)F)c2)c1	inactive
CCCCCCCCCCCCCCCO	inactive
COCCOCCOCCOC	inactive
CC(C)=CCC/C(C)=C/CO	inactive
